Experimental data published in PubChem BioAssay (NCI).
Compounds without any hit were thinned out: in the full panel of roughly 79,000, 15% have a hit. Unmarked numbers belong to inactive results. Activity calls are given as the source filed them. Rule as the data show it: active = growth inhibition above about 70%; inactive = the rest. Where a SMILES comes first, the peptide text is derived from it. [ ]: non-standard residue; d: D form. The star is where a group is joined. ξ: configuration not given here. ξF = NC(Cc1ccccc1)C(=O)O; Cbz = O=C(OCc1ccccc1)*; Aib = CC(C)(N)C(=O)O

Assay: NCI Yeast Anticancer Drug Screen. Data for the mlh1 rad18 strain (AID 175)
Details: S. cerevisiae mlh1 rad18 strain growth inhibition; at 50.0 µM; active compounds read high
Procedure: Growth inhibition of yeast strains with defined genetic alterations is measured as a screen for potential anti-cancer activity. Selected strains with alterations in DNA damage repair or cell cycle control were exposed to compounds and growth inhibition was measured relative to vehicle treated controls. The strain used in this assay is mlh1 rad18

| Structure (SMILES) | growth inhibition |
| --- | --- |
| C/C(=N/N(C)C)c1ccc(C)cc1 | 12.5% |
| Cc1cccc(SC(=O)Nc2cc([N+](=O)[O-])ccc2Cl)c1 | 20.5% |
| CN(C)CCCn1cnc2cc(Cl)c(Cl)cc21 | -0.15% |
| CCCCCCSc1ccc([N+](=O)[O-])cc1[N+](=O)[O-] | -21.1% |
| CCOC(=O)c1[nH]c(Cc2[nH]c(Cc3[nH]c(C(=O)OCC)c(C)c3C(=O)OCC)c(C(=O)OCC)c2C)c(C(=O)OCC)c1C | 8.55% |
| O=C(CCSC(=S)Nc1ccc(Cl)cc1)NNc1ccccc1 | 18.2% |
| C=C(C)C(O)CC (stereo not given) | 20.4% |
| Nc1ncnc2c1ncn2C1CC(O)C(COP(=O)(O)O)O1 (stereo not given) | 4.7% |
| N/C(=N\S(=O)(=O)c1cc(C(F)(F)F)cc(C(F)(F)F)c1)c1ccncc1 | 24.7% |
| C=CCCCCCCCCC(=O)NCC1CCCCO1 (stereo not given) | 58.1% |
| N#C/C(=C\c1c[nH]c2ccccc12)c1ccc([N+](=O)[O-])cc1 | -4.1% |
| CCCCCCCCCCCCCCCCCC(=O)N1CC[N+](C)(C)CC1 | 99.5% (active) |
| CCOC(=O)CSc1[nH]c2nc(C)nc(Cl)c2c1C#N | 16.6% |
| O=c1ncc2ccccc2[nH]1 | -23.9% |
| CCOC(=O)C1=C(C)N(NC(N)=O)C(C)(O)C12CCOC2=O (stereo not given) | 39% |
| O=C1C=CC(=NCl)C=C1 | 10.6% |
| CC1CC2=Cc3c(O)c(O)cc(O)c3C(=O)C2=CO1 (stereo not given) | -19.1% |
| O=c1n(CCCN2CCN(c3cccc(Cl)c3)CC2)nc2ccccn12 | 8.35% |
| CC(=O)Nc1cc2c(cc1Br)-c1ccc(Br)cc1C2 | 14.4% |
| O=NN(CC1(O)OCC(O)C(O)C1O)C(Cc1c[nH]c2ccccc12)C(=O)O (stereo not given) | -4.8% |

| Structure (SMILES) | growth inhibition |
| --- | --- |
| COc1cc2c(cc1C)C1=C(C)C(=O)OC1[C@@H](O)[C@@H]2C (stereo not given in full) | 18.8% |
| Cc1ccc(OC(=O)c2ccccc2)cc1CC(Cl)(Cl)Cl | -14.3% |
| CC1=C(C(=O)NCc2ccccc2)C(c2ccco2)C(C(=O)NCc2ccccc2)=C(C)N1 | -21.8% |
| Nc1ccc(C(=O)O)cn1 | -0.45% |
| Cc1ccccc1-n1c(C)nc2cc(NCC(=O)c3ccccc3)ccc2c1=O | 4% |
| COc1ccc(C2C(Cl)C(=O)N2NC(=O)c2ccccc2O)cc1OC (stereo not given) | -34.1% |
| O=C(Cl)c1cc(Cl)cc(Cl)c1Br | 25.7% |
| CC(O)C(F)(F)F (stereo not given) | 21.8% |
| COC1=CC(=O)c2ccc(C(C)C)cc2C1(C)C1=NC(C)(C)CO1 (stereo not given) | -9.8% |
| CC1(C)C2CCC13CS(=O)(=O)N1O[C@]13C(=O)O2 (stereo not given in full) | 31.9% |
| C[Si](C)(C)CCCn1ccc(=O)[nH]c1=O | -26.3% |
| CC(C)(NC(=O)OCc1ccccc1)C(=O)NC(Cc1ccccc1)C(=O)O (stereo not given) (Cbz-[Aib]-[ξF]-OH) | -11.3% |
| COc1cc(CCCOC(=O)/C=C/c2ccc(O)c(O)c2)cc(O)c1O | -72.4% |
| CC(C)(CO)NC(=O)c1ccccc1Br | 7.8% |
| COc1ccc(NC(=O)CC(=O)N/N=C/c2ccc(N(CCC#N)S(=O)(=O)c3ccccc3)cc2)cc1 | -2.75% |
| C=CCOC1OC(CS(=O)(=O)O)C(OC(C)=O)C(OC(C)=O)C1OC(C)=O (stereo not given) | 15.9% |
| CS/N=C(/c1ccc(/C(=N/SC)N(C)C)cc1)N(C)C | 5.75% |
| CCc1c(NCCO)c(C(=O)NCCO)c2nc3ccccc3n2c1NCCO | 11.8% |
| CCSSC12CCCN1C(=O)C1CCCN1C2=O (stereo not given) | 20.4% |
| CCOc1ccc(C(=O)OCCCl)cc1 | 10.6% |
